Bioassay records as filed in PubChem.
HP1b chromo inh – blocks HP1-beta chromodomain binding to methylated histone tails | Potency, µM (titrated, usually from 114 µM), without a hit: at the top dose activity change, negative = inhibition, most hits filed as inhibitors | 390,000 compounds, 0.56% hits | P83916 | AID 540317 | AlphaScreen HP1-beta / biotin-H3K9me3 peptide binding; further: potency means the concentration at half of the fitted maximal effect; nearly all actives have a fitted effect of over 70% in size
Target sequence (P83916 whole entry, looked up): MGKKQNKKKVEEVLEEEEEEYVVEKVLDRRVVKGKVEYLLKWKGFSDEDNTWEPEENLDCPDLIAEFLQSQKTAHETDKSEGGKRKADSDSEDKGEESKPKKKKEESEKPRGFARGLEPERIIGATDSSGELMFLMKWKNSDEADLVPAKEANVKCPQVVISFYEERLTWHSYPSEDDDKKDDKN
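AlphaScreen: HP1-beta (50 nM) preformed 30 min with biotin-H3(1-18)K9me3 peptide (50 nM) in PBS pH 7.4, 0.01% Tween-20. Compound added for 30 min at RT, then streptavidin donor/nickel chelate acceptor beads (10 ug/mL) for 30 min.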
Six1-Eya2 blk – blocks human Six1 binding to Eya2; activity change, % (test concentration not listed); AlphaScreen GST-Six1/His-Eya2 binding, biochemical; active compounds read low; AID 651725; 360,000 compounds, 0.56% hits; Q15475+O00167; in the data active means activity change below about -65%; inconclusive means mostly about -30% to -63%; further: on the % scale 0 is the no-effect control and ±100 the full control effect
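AlphaScreen luminescence read after one hour at 37 °C in darkness. Pin-transferred compounds met GST-Six1 and His-Eya2 protein (5X stock 250 nM/500 nM) plus glutathione donor and Ni-chelate acceptor beads (5X, 50 ug/mL).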
JMJD2A Tudor – JMJD2A Tudor domain (human) inhibition; Potency, µM (top dose mostly 114 µM), for inactives: at the top dose activity change, negative = inhibition, actives largely listed as inhibitors; 390,000 compounds, 4.4% hits; O75164; AlphaScreen JMJD2A-Tudor / H3K4me3 peptide binding; AID 504339; further: potency means the concentration at half of the fitted maximal effect; on the % scale 0 is the no-effect control and ±100 the full control effect; nearly all actives have a fitted effect of over 50% in size
BAZ2B block – BAZ2B (human) inhibition; Q9UIF8; AlphaScreen BAZ2B-H3K14Ac peptide displacement; Potency, µM (titrated, usually from 114 µM), without a hit: top-dose activity change, negative = inhibition, hits mostly inhibitors; 360,000 compounds, 4.4% hits; further: potency means the concentration at half of the fitted maximal effect; on the % scale 0 is the no-effect control and ±100 the full control effect; nearly all actives have a fitted effect of over 60% in size
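Complex of BAZ2B and biotin-H3K14Ac (50 nM apiece) forms over 30 min at RT, then faces library compounds up to 110 uM for another 30 min; AlphaScreen beads added, 20 min dark incubation, luminescence read.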
G9a block – G9a (human) methyltransferase inhibition. G9a H3K9 monomethylation, AlphaScreen, 2 h. Potency, µM (doses to about 102 µM), for the others: at the highest dose activity, negative = inhibition, most hits filed as inhibitors. 350,000 compounds, 8.8% hits; further: potency means the concentration at half of the fitted maximal effect; on the % scale 0 is the no-effect control and ±100 the full control effect; nearly all actives have a fitted effect of over 75% in size
Target sequence (Q96KQ7 913-1193 limits assumed): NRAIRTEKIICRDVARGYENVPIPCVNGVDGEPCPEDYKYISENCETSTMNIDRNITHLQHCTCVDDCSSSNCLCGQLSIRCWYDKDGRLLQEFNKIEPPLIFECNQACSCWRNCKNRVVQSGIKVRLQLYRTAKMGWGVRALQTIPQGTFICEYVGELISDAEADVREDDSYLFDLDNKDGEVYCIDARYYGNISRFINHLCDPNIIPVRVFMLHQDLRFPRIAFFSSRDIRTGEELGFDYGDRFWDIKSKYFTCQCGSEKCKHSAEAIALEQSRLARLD
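Step 1: enzyme (final 20 nM) with compound, 15 min RT. Step 2: substrate peptide 500 nM and SAM 20 uM, 2 h RT. Step 3: anti-H3K9me1 antibody and AlphaScreen beads, 10 min, then plate read.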
CtBP-E1A blk – CtBP/E1A binding inhibition; AlphaScreen GST-E1A/His-CtBP binding, 1536-well; active compounds read low; activity change, % (test concentration not listed); 340,000 compounds, 0.49% hits; in the data active means activity change below about -65%; inconclusive means mostly about -30% to -63%; further: on the % scale 0 is the no-effect control and ±100 the full control effect
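AlphaScreen with 125 nM GST-E1A and 125 nM His-CtBP (5X stocks) in Tris pH 8.0, 300 mM NaCl, BSA, Tween 20, TCEP. Compounds preincubated 2 h at 37 deg C, then glutathione donor/nickel acceptor beads added for 1 h at 37 deg C in dark.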
Starred values were filed as active, the others as inactive; ? = inconclusive; . = not tested or not shown; [ ] = another dose, or the depositor's remark. Sampled rows, rich in hits. Any-hit rate of the full collection: about 10%. Unless noted, the call rests on the fitted dose curve; in most records, active means well fitted inhibition curve with a large enough effect; inconclusive means small, poorly fitted or top-dose-only effect; inactive means no such curve, though single readings can be large or run the other way.

SMILES	HP1b chromo inh	Six1-Eya2 blk	JMJD2A Tudor	BAZ2B block	G9a block	CtBP-E1A blk
COc1cc2c(cc1OC)C(c1ccccc1)N(C(=O)c1ccco1)CC2 (centres undefined)	8.8%	-17.0	-28.9%	-36.5%	?	-1.0
COc1ccccc1CNC(=O)CSC(=S)N1CCCC1	19.2%	3.4	-10.8%	-2.2%	11.2µM*	4.9
COc1cc(/C=N/NC(=O)CN(Cc2ccccc2)S(=O)(=O)c2ccc3c(c2)OCCO3)ccc1O	-7.0%	-82.4*	?	-6.3%	6.0%[59 µM]	-13.7
COc1cccc(N2C(=O)CC(N3CCN(CCN=CC4=C(O)CC(C)(C)CC4=O)CC3)C2=O)c1 (centres undefined)	34.6%	10.4	-14.0%	-4.2%	-5.7%	3.0
CCc1ccc(OC(=O)c2sc3ncn(Cc4cccc(F)c4)c(=O)c3c2C)cc1	47.3%	.	11.9%	7.0%	2.9%[59 µM]	.
CCOC(=O)C1CCCN(C(=O)c2ccc(S(=O)(=O)NCc3ccco3)cc2)C1 (centres undefined)	18.6%	7.1	-2.1%	-5.4%	?	-0.1
CN(C)c1ccc(NC(=S)c2ccc3ccccc3n2)cc1	41.3%	-2.7	-12.4%	2.51µM*	2µM*	.
O=C(NCCCn1ccnc1)Nc1ccc(Cl)cc1	2.0%	-3.0	-21.8%	-35.3%	0.6%	-3.9
COc1ccc(S(=O)(=O)N2CCN(Cc3ccc4c(c3)OCO4)CC2)c2ccccc12	39.1%	2.3	-29.6%	10.2%	50.1µM*	1.0
COc1ccc(CNC(=O)N2CCN(c3cccc(C)c3C)CC2)cc1OC	28.7%	-4.7	-4.3%	-22.8%	12.0%	-8.4
COc1ccc(CCNCc2csc3nc4ccccc4n23)cc1OC	9.6%	11.6	89.1µM*	?	50.1µM*	2.3
CC1(C)[C@@H]2CC[C@@]1(C)C(=O)C2	.	.	.	.	30.4%[59 µM]	.
CC(C)n1cnc2c(=S)nc[nH]c21	38.9%	-2.6	?	50.1µM*	0.794µM*	.
N#Cc1ccc(C23OCCN2CCn2nc4ccccc4c23)cc1 (centres undefined)	38.2%	-3.7	-17.3%	.	.	-18.0
CCCCC(=O)Nc1cc2nn(-c3ccc(OCC)cc3)nc2cc1C	25.6%	.	6.9%	0.2%	-1.9%[59 µM]	.
COc1ccc(Br)c(C(=O)OCC(=O)NC2CCCCCC2)c1	84.3%	9.5	30.5%	12.9%	30.5%[12.7 µM]	14.3
Cc1cccc(NC(=O)c2sc3nc(N)c(C#N)cc3c2N)c1	12.5%	?	35.5µM*	-9.7%	10µM*	?
C=CCn1c(O)c(N=NC(=S)Nc2ccc(OC)c(Cl)c2)c2ccccc21	?	?	?	7.94µM*	35.5µM*	1.5
CCOC(=O)N1CCN(C(=O)Nc2sc3nc4n(c(=O)c3c2C)CCC(C)CC4)CC1 (centres undefined)	9.0%	-14.0	-28.7%	-34.7%	31.6µM*	0.0
OC(CN1CCN(c2ccccc2)CC1)Cn1c2ccccc2c2ccccc21 (centres undefined)	-30.8%	-10.4	?	?	31.6µM*	-3.7
COCCn1c(=O)cnc2cnc(N3CCN(C)CC3)nc21	.	.	.	.	-1.1%[0.501 µM]	.
COc1cc(/C=C2\SC(=Nc3ccccc3)N(CCc3c[nH]c4ccccc34)C2=O)ccc1OC(C)C(=O)O (centres undefined)	?	-0.6	56.2µM*	44.7µM*	6.31µM*	-3.9
Cn1nnnc1SCC(=O)Nc1ccccc1Cl	18.6%	2.7	-8.8%	9.6%	4.3%	-2.6
O=C(CNCC1CCCO1)Nc1ccc([N+](=O)[O-])cc1C(=O)Nc1ccccc1F (centres undefined)	25.4%	1.0	0.0%[11.4 µM]	?	-37.2%	1.1
